Assay [1] can be described thus: Nuclear factor erythroid 2-related factor 2/antioxidant responsive element (Nrf2/ARE) small molecule agonists: qHTS cell viability counter screen in human keratinocytes (AID 1919968; active = well fitted curve in the direction sought with a large enough effect in the repeat runs; an effect the other way counts as inactive or inconclusive; note: nearly all actives have a fitted effect of over 55% in size; note: potency is the fitted concentration of half-maximal effect). The essentials: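 Seed 1,500 KeratinoSens cells per well, then incubate 5 h at 37 C/5% CO2. Add compounds in DMSO and incubate 23 h. Add CellTiter-Fluor, wait 1 h and read fluorescence.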

Assay [2] concerns the target Gonadotropin-releasing hormone receptor (Homo sapiens) (UniProt P30968). The assay can be described thus: Human gonadotropin-releasing hormone receptor (GnRHR) small molecule agonists, calcium flux assay in GnRHR-HEK293 cells (AID 1920063). Note: nearly all actives have a fitted effect of over 35% in size. The essentials:
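Cells: HEK293 stably expressing human GnRHR. Steps: overnight (18 h) culture, 1 h calcium dye loading at 37 C, compound addition, kinetic fluorescence read at 480/540 nm. Each compound tested at 15 concentrations in triplicate.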
(In general: Calcium flux is commonly read through the fluorescence of an indicator in the cells.)

The target of assay [3] is KiSS-1 receptor (Homo sapiens) (UniProt Q969F8). In words: Human kisspeptin (KISS1R) small molecule agonists, calcium flux assay in KISS1R-HEK293 cells (AID 1920064; active = well fitted curve in the direction sought with a large enough effect in the repeat runs; an effect the other way counts as inactive or inconclusive). The essentials:
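Cells plated and incubated 18 h; dye added, 1 h at 37 C; compounds in DMSO pinned in; signal read at 480/540 nm every second for 3 min. Each compound tested at 15 concentrations in triplicate.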

Assay [4] is described as follows: G protein-coupled receptor (GPCR) small molecule agonists, calcium flux assay: HEK293 wild type cell line counter screen (AID 1920065). Note: potency is the fitted concentration of half-maximal effect. The method, boiled down: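 Counter-screen of the Tox21 10K library for non-specific calcium release: dye-loaded cells received compounds in DMSO and were monitored by kinetic fluorescence (480/540 nm, 3 min). Fifteen concentrations, run in triplicate.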

Assay [5] in a line: p53 small molecule agonists, cell-based qHTS assay with human liver microsomes (AID 1963577). The method, boiled down:
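p53RE-bla reporter cells were pre-incubated 5 h at 37 C, then treated with compounds plus human liver microsomes (0.5 mg/mL final) and NADPH (0.5 mg/mL final) for 16 h at 37 C. Beta-lactamase activity was read by LiveBLAzer fluorescence after 2 h at room temperature.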
(Quantitative high-throughput screening tests each substance at several concentrations.)

The nature of assay [6]: p53 small molecule agonists, cell-based qHTS assay with rat liver microsomes (AID 1963578). The method, boiled down: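 p53RE-bla cells were exposed to compounds together with rat liver microsomes (0.5 mg/mL final) and NADPH (0.5 mg/mL final) for 16 h at 37 C, then read by LiveBLAzer beta-lactamase fluorescence after 2 h at room temperature.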
Assay [7] can be described thus: p53 small molecule agonists, cell-based qHTS assay with human liver microsomes: qHTS cell viability counter screen (AID 1963579). Note: nearly all actives have a fitted effect of over 45% in size. Note: potency is the fitted concentration of half-maximal effect. The method, boiled down:
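p53RE-bla cells (4,000/well) were pre-incubated 5 h at 37 C, then given compounds in DMSO plus human liver microsomes (0.5 mg/mL final) and NADPH (0.5 mg/mL final) for 16 h at 37 C. Viability was read by CellTiter-Glo luminescence.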

Assay [8] is described as follows: p53 small molecule agonists, cell-based qHTS assay with rat liver microsomes: qHTS cell viability counter screen (AID 1963580). Note: nearly all actives have a fitted effect of over 45% in size. Note: potency is the fitted concentration of half-maximal effect. The essentials: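 HCT-116 p53RE-bla, 4,000 cells/well, 5 h pre-incubation; cpd + rat liver microsomes 0.5 mg/mL + NADPH 0.5 mg/mL (final); 16 h, 37 C; CellTiter-Glo, 30 min RT; luminescence.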
A short description of assay [9]: p53 small molecule agonists, cell-based qHTS assay: qHTS cell viability counter screen (AID 1963581). Note: nearly all actives have a fitted effect of over 45% in size. The method, boiled down:
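Cells: HCT-116 with p53 response element-driven beta-lactamase. Treatment: 16 h, 37 C, compounds in DMSO. Read: CellTiter-Glo luminescence after 30 min RT.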

Assay [10] has as its target 5-hydroxytryptamine receptor 2A (Homo sapiens) (UniProt P28223). In words: 5-hydroxytryptamine receptor 2A (HTR2A) small molecule antagonists, cell-based qHTS assay (AID 1963586). Note: nearly all actives have a fitted effect of over 45% in size. The method, boiled down: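 Antagonist-mode intracellular calcium assay: DOI (4 nM) added after 5 min compound pre-incubation at room temperature to dye-loaded HTR2A-CHO cells. Fluorescence followed for 3 min, sampled every second.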

Assay [11] has the same target. In words: 5-hydroxytryptamine receptor 2A (HTR2A) small molecule agonists, cell-based qHTS assay (AID 1963587). Note: nearly all actives have a fitted effect of over 30% in size. Note: potency is the fitted concentration of half-maximal effect. The method, boiled down: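 Kinetic calcium-flux fluorescence (2 min, 1 sec intervals) after compound addition in agonist mode. HTR2A-CHO cells were cultured 18 h, then dye-loaded 1 h at 37 C.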
In assay [12] the target is Muscarinic acetylcholine receptor M1 (Homo sapiens) (UniProt P11229). The assay can be described thus: Cholinergic receptor muscarinic 1 (CHRM1) small molecule antagonists, cell-based qHTS assay (AID 1963588). Note: nearly all actives have a fitted effect of over 40% in size. Note: potency is the fitted concentration of half-maximal effect. The method, boiled down: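 CHRM1-CHO calcium-flux assay, antagonist mode. Cells were seeded 18 h, dye-loaded 1 h at 37 C and given compound for 5 min at RT, then acetylcholine was added at 50nM. FDSS fluorescence was read 3 min; 15 concentrations, three runs.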

Assay [13] shares this target. In words: Cholinergic receptor muscarinic 1 (CHRM1) small molecule agonists, cell-based qHTS assay (AID 1963589). Note: nearly all actives have a fitted effect of over 35% in size. The method, boiled down: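 Agonist-mode qHTS in CHO cells stably carrying human muscarinic M1. Intracellular calcium is tracked by fluorescence every second after compound transfer; each compound runs at 15 concentrations in three independent runs.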
The nature of assay [14]: cAMP Responsive Elements (CRE) small molecule agonists, cell-based qHTS assay (AID 1963590). The method, boiled down: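 Agonist mode qHTS in CRE-bla HEK 293T cells: compounds dosed from DMSO for 3 h at 37 C/5% CO2, followed by LiveBLAzer B/G FRET substrate for 2 h at room temperature.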
The nature of assay [15]: cAMP Responsive Elements (CRE) small molecule antagonists, cell-based qHTS assay (AID 1963591; active = well fitted inhibition curve with a large enough effect in the signal ratio in the repeat runs, not every such curve was filed as active; the % refers to the signal ratio). The method, boiled down:
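Antagonist mode: test compounds are co-incubated with the adenylyl cyclase activator NKH477 (0.25 uM final) on CRE-bla HEK293T cells for 3 h at 37 °C, followed by LiveBLAzer substrate loading.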

Assay [16] concerns the target Beta-2 adrenergic receptor (Homo sapiens) (UniProt P07550). In words: Adrenergic beta2 receptor (ADRB2) small molecule antagonists, cell-based qHTS assay (AID 1963592). Note: series mostly up to about 92 µM; nearly all actives have a fitted effect of over 50% in size. The essentials:
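Cells (CHO, stable ADRB2 overexpression) incubated 18-20hr at 37C; compounds added from DMSO; agonist mix (1nM isoproterenol, 100uM IBMX, 25uM Ro-20-1724) added; 0.5hr RT; d2-cAMP and anti-cAMP-cryptate added; 1hr RT; 665/615 nm read.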

Assay [17] shares this target. In words: Adrenergic beta2 receptor (ADRB2) small molecule agonists, cell-based qHTS assay (AID 1963593).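 Note: CHO cells stably overexpressing human ADRB2.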 The essentials: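 CHO cells stably over-expressing ADRB2 were plated overnight at 37C, then dosed with compounds plus a stimulation mix containing 100uM IBMX and 25uM Ro-20-1724 for 0.5hr at room temperature. cAMP was measured by HTRF competition, 1hr.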
For assay [18], the target named is D(2) dopamine receptor (Homo sapiens) (UniProt P14416). The assay can be described thus: Dopamine D2 receptor (DRD2) small molecule agonists, cell-based qHTS assay (AID 1963594). Note: nearly all actives have a fitted effect of over 35% in size. The method, boiled down: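 cAMP accumulation in DRD2-HEK293 cells measured by HTRF after 1 h detection; compounds added 10 min before NKH477 (200nM […]) forskolin-analogue stimulation, 30 min at room temperature, with Ro20-1724 present at 0.1 mM final.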

Assay [19] shares this target. The assay can be described thus: Dopamine D2 receptor (DRD2) small molecule antagonists, cell-based qHTS assay (AID 1963595; active = well fitted inhibition curve with a large enough effect in the signal ratio in the repeat runs, with a control signal flat; the % refers to the signal ratio; note: potency is the fitted concentration of half-maximal effect). The method, boiled down: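 HEK293 cells stably expressing DRD2, preincubated with 0.1 mM Ro20-1724 and compounds 10 min, were stimulated with 200 nM NKH477 plus 12 nM quinpirole for 30 min at room temperature; cAMP measured by HTRF (665/620 nm).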

Assay [20] can be described thus: p53 small molecule agonists, cell-based qHTS assay (AID 1963582; active = well fitted activation curve with a large enough effect in the signal ratio in the repeat runs, not every such curve was filed as active; the % refers to the signal ratio). The method, boiled down:
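Quantitative HTS in p53RE-bla cells: after a 5 h settling period, compounds delivered in DMSO were left on cells for 16 h at 37 C, and reporter induction was measured as fluorescence following 2 h substrate loading.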

Structures are written as SMILES. Several values for one entry are separate records, joined by “and”; a condition that tells them apart may be missing. Equal entries are not always repeated. Inconclusive results are not listed. Some structures have more than one record in an assay (separate samples or runs), and their calls can disagree. Activity calls are given as the source filed them. Unless noted, calls come from the whole dose curve.

These results are taken from PubChem BioAssay (Tox21).

Sequence of Beta-2 adrenergic receptor (Homo sapiens) (P07550 whole entry, looked up): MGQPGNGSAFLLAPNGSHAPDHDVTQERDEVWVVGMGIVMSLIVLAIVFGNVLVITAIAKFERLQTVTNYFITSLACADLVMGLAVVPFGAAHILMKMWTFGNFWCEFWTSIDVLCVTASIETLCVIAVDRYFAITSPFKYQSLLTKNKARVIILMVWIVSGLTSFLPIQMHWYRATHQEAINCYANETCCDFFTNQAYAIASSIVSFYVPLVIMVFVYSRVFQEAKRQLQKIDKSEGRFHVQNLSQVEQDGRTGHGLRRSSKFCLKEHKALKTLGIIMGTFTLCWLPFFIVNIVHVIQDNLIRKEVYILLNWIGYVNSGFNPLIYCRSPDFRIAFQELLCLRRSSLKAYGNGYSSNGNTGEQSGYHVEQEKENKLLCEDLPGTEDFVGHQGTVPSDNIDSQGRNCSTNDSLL
Sequence of Muscarinic acetylcholine receptor M1 (Homo sapiens) (P11229 whole entry, looked up): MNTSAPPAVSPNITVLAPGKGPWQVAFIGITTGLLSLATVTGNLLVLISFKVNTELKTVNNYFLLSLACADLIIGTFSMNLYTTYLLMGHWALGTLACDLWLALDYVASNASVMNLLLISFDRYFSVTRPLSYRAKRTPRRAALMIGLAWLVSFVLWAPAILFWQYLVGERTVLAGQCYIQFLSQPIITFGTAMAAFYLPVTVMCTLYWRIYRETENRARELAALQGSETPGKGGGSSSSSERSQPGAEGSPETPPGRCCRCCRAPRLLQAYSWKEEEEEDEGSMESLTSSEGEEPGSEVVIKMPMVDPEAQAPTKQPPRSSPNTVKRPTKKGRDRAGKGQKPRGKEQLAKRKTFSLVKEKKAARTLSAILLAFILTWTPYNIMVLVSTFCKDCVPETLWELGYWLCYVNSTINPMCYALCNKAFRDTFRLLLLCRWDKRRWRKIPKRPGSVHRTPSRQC
Sequence of 5-hydroxytryptamine receptor 2A (Homo sapiens) (P28223 whole entry, looked up): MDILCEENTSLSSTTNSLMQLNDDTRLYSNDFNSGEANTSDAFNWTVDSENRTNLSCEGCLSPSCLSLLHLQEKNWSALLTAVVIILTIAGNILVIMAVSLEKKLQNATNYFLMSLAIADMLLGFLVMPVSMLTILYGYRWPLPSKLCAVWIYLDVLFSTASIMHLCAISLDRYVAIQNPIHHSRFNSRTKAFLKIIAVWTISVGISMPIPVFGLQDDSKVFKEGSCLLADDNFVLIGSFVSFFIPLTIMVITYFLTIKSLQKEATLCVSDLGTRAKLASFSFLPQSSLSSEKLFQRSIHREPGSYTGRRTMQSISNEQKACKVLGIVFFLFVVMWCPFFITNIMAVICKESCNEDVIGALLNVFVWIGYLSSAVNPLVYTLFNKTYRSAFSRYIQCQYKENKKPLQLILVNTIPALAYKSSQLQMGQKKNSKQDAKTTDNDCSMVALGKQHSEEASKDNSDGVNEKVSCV
Sequence of D(2) dopamine receptor (Homo sapiens) (P14416 whole entry, looked up): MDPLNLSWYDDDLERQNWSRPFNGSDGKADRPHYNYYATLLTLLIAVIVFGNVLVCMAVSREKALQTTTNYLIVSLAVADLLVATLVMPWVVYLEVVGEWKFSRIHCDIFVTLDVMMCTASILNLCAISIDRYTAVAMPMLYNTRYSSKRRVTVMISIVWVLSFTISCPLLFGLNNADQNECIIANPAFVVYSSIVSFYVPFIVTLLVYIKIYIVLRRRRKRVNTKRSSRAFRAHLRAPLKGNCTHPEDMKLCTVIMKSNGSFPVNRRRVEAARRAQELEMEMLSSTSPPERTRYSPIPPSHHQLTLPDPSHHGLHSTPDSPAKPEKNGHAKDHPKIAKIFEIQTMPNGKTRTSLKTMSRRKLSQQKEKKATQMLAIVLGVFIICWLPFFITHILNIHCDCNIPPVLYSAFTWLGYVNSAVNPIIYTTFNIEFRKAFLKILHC
Sequence of Gonadotropin-releasing hormone receptor (Homo sapiens) (P30968 whole entry, looked up): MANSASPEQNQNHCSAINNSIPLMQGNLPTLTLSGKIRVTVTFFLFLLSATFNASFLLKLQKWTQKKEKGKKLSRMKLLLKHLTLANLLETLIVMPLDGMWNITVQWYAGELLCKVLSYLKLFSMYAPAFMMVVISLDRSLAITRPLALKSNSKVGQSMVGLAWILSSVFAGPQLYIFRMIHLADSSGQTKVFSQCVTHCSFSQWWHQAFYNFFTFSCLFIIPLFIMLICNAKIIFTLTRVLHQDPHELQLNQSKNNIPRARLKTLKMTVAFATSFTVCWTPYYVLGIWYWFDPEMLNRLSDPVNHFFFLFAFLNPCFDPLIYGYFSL
Sequence of KiSS-1 receptor (Homo sapiens) (Q969F8 whole entry, looked up): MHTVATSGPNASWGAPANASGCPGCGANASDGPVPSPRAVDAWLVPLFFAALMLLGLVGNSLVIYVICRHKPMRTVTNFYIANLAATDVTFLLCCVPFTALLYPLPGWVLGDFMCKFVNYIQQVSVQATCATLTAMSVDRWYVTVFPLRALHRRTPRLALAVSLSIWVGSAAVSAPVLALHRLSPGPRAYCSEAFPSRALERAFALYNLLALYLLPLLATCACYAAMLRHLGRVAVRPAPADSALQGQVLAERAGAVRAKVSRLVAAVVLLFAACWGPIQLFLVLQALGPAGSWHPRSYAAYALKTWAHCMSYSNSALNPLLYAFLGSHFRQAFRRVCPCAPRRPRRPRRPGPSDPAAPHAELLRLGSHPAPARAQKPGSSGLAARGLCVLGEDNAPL

`CCCCCCCCCCCCCl`: the Potency result in assay [1], in assay [2], in assay [3], in assay [4], in assay [5] and in assay [6] was “inactive” throughout. Also, the Potency entry in assay [7], in assay [8], in [9], in [10], in assay [11] and in assay [12] was “inactive” throughout. Further, the Potency result in [13], in assay [14], in [15], in assay [16], in assay [17] and in [18] was “inactive” each time. The Potency result in [19] is “inactive”.
Take `CNC`: the Potency result in [1], in [2], in [3], in [4], in [5] and in assay [6] was “inactive” each time. In addition, the Potency result in assay [7], in assay [8], in assay [9], in [20], in [10] and in assay [11] was “inactive” in each case. The Potency result in assay [13], in assay [14], in assay [15], in assay [16], in assay [17] and in assay [18] was “inactive” in each case. Moreover, in assay [19], the Potency result was “inactive”. Further, the Potency in assay [12] is 3.34 µM (active) and inactive.
For `CCCC[n+]1ccc(C)cc1`, the Potency result in assay [1] is “inactive and 27.2 µM (active)”; in [4] it was “inactive and 39 µM (active)”; in assay [7], “inactive and 40.6 µM (active)”; in assay [8], “inactive and 20.3 µM (active)”; in assay [11], “inactive and 43.4 µM (active) and 39 µM (active)”; in assay [19] it was “inactive and 60.8 µM (active)”. For the same molecule, the Potency entry in assay [9], in [10], in assay [12], in assay [13], in assay [14] and in [15] was “inactive” throughout. The Potency entry in [16] and in [17] was “inactive” throughout.
Take `N#Cc1ccccc1N`: the Potency entry in [1], in assay [2], in assay [3], in assay [4], in [5] and in [6] was “inactive” throughout. In addition, the Potency entry in [7], in [8], in [9], in assay [20], in [10] and in assay [11] was “inactive” in each case. Besides, the Potency result in assay [12], in assay [13], in assay [14], in assay [15], in assay [16] and in [17] was “inactive” each time. Moreover, the Potency result in assay [18] and in assay [19] was “inactive” each time.
For the molecule `CC(C)OC(=O)Cc1ccccc1`, the Potency result in assay [1], in [2], in assay [3], in assay [4], in assay [5] and in assay [6] was “inactive” throughout. The Potency entry in assay [7], in assay [8], in assay [9], in assay [20], in assay [10] and in assay [11] was “inactive” throughout. The Potency entry in assay [12], in [13], in [14], in assay [15], in assay [16] and in assay [18] was “inactive” each time. Further, in assay [19], the Potency entry was “inactive”.
Take `C=CC(=O)OCC(CC)CCCC` (configuration not stated): the Potency result in assay [1], in assay [2], in [3], in assay [4], in assay [5] and in assay [6] was “inactive” in each case. The Potency result in assay [7], in [8], in [9], in assay [20], in assay [10] and in assay [11] was “inactive” each time. Also, the Potency entry in assay [12], in assay [13], in assay [14], in assay [15], in [16] and in assay [17] was “inactive” each time. Also, the Potency result in assay [18] and in assay [19] was “inactive” each time.
As for `c1ccc2c(c1)Oc1ccccc1O2`, the Potency entry in assay [1], in [2], in [3], in assay [4], in assay [5] and in [6] was “inactive” each time. Besides, the Potency entry in assay [7], in [8], in assay [9], in [20], in assay [10] and in [11] was “inactive” in each case. For the same molecule, the Potency result in assay [12], in assay [13], in assay [14], in assay [15], in assay [16] and in [17] was “inactive” in each case. The Potency result in assay [18] and in assay [19] was “inactive” in each case.
